# Compound activity from PubChem.
# aSyn rescue = inhibitors of alpha-synuclein toxicity in yeast. Potency, µM (highest dose often 46.1 µM), hits mostly activators. AID 652106. Yeast expressing alpha-synuclein, growth rescue, BacTiter-Glo, 24 h. 0.14% of 370,000 active; also: nearly all actives have a fitted effect of over 65% in size
#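 Rescue of yeast growth: cells expressing toxic alpha-synuclein, induced in galactose at OD600 0.02, incubated with compound 24 h at 30 C. ATP luminescence quantified growth; inhibitors of toxicity appear as activators.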
# TDP-43 yeast inh = TDP-43 toxicity inhibition in yeast. 1.8% of 410,000 active. TDP-43 expressing yeast growth rescue, BacTiter-Glo, 24 h. Potency, µM (doses to about 46.1 µM), hits mostly activators; also: nearly all actives have a fitted effect of over 50% in size
#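 Cell-based yeast growth screen: TDP-43 expression induced in galactose, inoculum OD600=0.02 after raffinose pregrowth to mid-log. Read-out BacTiter-Glo luminescence at 24 hr, 30 deg C; inhibition of toxicity seen as signal increase.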
# Abeta rescue = compounds reversing amyloid beta toxicity in yeast. yeast expressing A-beta42, growth rescue, OD600, 48 h; response scale: 0% DMSO, 100% iron-clioquinol control. Potency, µM (highest dose often 46.1 µM), usual class: activators. 0.063% of 410,000 active; also: nearly all actives have a fitted effect of over 55% in size
#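 Yeast A-beta toxicity model in growth medium with pinned compounds, 48 h at 30 C; growth read as absorbance at 600 nm. Normalized to FeCl3/clioquinol equimolar mix (positive) and DMSO (negative).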
# FUS suppressor = FUS proteinopathy suppression in yeast; S. cerevisiae FUS-expressing, growth rescue, OD600, 24 h; Potency, µM (series often up to 76.6 µM), hits mostly activators; 0.24% of 390,000 active; also: nearly all actives have a fitted effect of over 55% in size
#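 Galactose (2%) drives FUS expression in yeast precultured in raffinose; seeding density OD 0.005. Test compounds incubated 24hr at 30C and 99% humidity before absorbance at 600 nm was measured.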
# Numbers stand for hits; . = inactive; ? = inconclusive; / = not tested or not shown; [ ] = dose if it differs, or a comment. An excerpt weighted towards active compounds, which were near 2.1% of everything screened. Calls follow the shape of the dose curve; as a rule, active = well fitted curve in the direction sought with a large enough effect; inconclusive = small, poorly fitted or top-dose-only effect, or another doubt; inactive = no such curve, though single readings can be large; an effect the other way counts as inactive or inconclusive.
SMILES,aSyn rescue,TDP-43 yeast inh,Abeta rescue,FUS suppressor
CCOc1ccc(CCNc2ncnc3onc(-c4ccc(Cl)cc4)c23)cc1,/,.,.,.
CC1CCC2(CC1)CCC2NCc1ccc(Br)cc1 (stereo unspecified),/,/,/,.
COc1cc(C=Nn2c(-c3n[nH]c4c3CCC4)n[nH]c2=S)ccc1OCc1ccccc1,/,/,/,.
Cc1cccc(OCc2nnc(SCC(=O)c3ccccc3)o2)c1,.,13µM,.,.
Brc1cc2c(cc1Br)OCCOCCOCCO2,.,20µM,.,.
COCCNC(=O)[C@@H]1CSC2c3ccc(OC)c(OC)c3C(=O)N21 (stereo partly specified),.,2.8µM,.,.
Cc1ccc(C)n1C(CC(=O)O)c1ccc(C#N)cc1 (stereo unspecified),.,.,.,32µM
COc1ccc(C(=O)NC(c2ccccc2Cl)c2cc(Cl)c3cccnc3c2O)cc1 (stereo unspecified),16µM,?,.,.
Cc1ccc(O)c(-c2cc(-c3ccccc3F)[nH]n2)c1,.,.,.,.
O=C(Nc1ccc2c(c1)OCCO2)c1cccc(Br)c1,.,.,.,.
COc1cccc(OC)c1C(=O)Nc1cccc(-c2nc3cc(C)cc(C)c3o2)c1,/,.,.,.
Cc1ccc(/C=N/Nc2nc3ccccc3s2)o1,.,11µM,?,.
CCCCCCC/C=C(\C)[C@@H](O)[C@@H](C)C(=O)N1CCC[C@@H]1C(=O)O,/,/,/,.
c1ccc(Oc2ncnc3sccc23)cc1,.,11.2µM,.,.
Cc1cc(C(=O)CSc2cccc[n+]2[O-])c(C)n1-c1ccc(OC(F)F)cc1,.,14µM,.,.
CC1CCN(C(=O)CSc2ccc(-c3ccccc3)nn2)CC1,.,17.8µM,.,.
CCCCCOc1c(Cl)cc(C(=O)N(Cc2ccc(C)o2)C2CCS(=O)(=O)C2)cc1Cl (stereo unspecified),/,.,.,35µM
Nc1nc2ccccc2cc1C(=O)NCCCCc1ccccc1,.,28.2µM,?,.
CCSc1nnc(NC(=O)CCn2c(=O)oc3ccccc32)s1,.,.,.,.
CCOC(=O)N1CCN(C(=O)C[C@@H]2C(=O)N(Cc3ccc(OC)cc3)/C3=C/CCCCC[C@@]32C(=O)OCC)CC1,/,/,/,.
Brc1ccc(CSc2nnc(Cc3c[nH]c4ccccc34)o2)cc1,.,8.9µM,.,/
Cc1nn(-c2ccccn2)c2c1-c1nc(N)sc1CC2,13µM,/,/,/
C/C=C/C1=CC(=O)C[C@H](c2ccc(OC)c(OC)c2)C1,.,.,.,.
Cc1ccc(OCCSc2nnc(-c3cccs3)n2C)cc1,.,13µM,.,.
Cc1ccc(NC(=O)c2cc(C(C)(C)C)nn2Cc2ccccc2)cc1,.,.,.,.
SMILES,aSyn rescue,TDP-43 yeast inh,Abeta rescue,FUS suppressor
COc1ccc(NC(=O)c2c(NCc3cccs3)sc3c2CCCCC3)cc1,/,.[9.22 µM],.,.
Cc1nc2ccccc2nc1OCc1cccc(Cl)c1,.,13µM,.,.
O=C(CCNc1ccc(Cl)cc1)c1cccs1,.,.,.,.
CC(C)CC(c1nnnn1Cc1cccs1)N1CCN(c2nc3ccccc3s2)CC1 (stereo unspecified),.,?,.,.
COc1ccc(/C(N)=N/OC(=O)c2ccco2)cc1,.,17.8µM,.,.
CCN(Cc1ccccc1)C(=O)c1cc(-c2ccccc2)n[nH]1,/,18µM,.,.
CCN(CCC#N)c1ccc(/C=C/c2ccnc3ccccc23)cc1,.,/,/,/
COc1cnn(-c2ccc(C)cc2)c(=O)c1Br,.,?,.,.
CC(=O)c1ccc(NC(=O)Cn2nc(N3CCN(c4ccccc4)CC3)ccc2=O)cc1,/,.,.,.
COC(=O)c1cn(-c2ccc3c(c2)[C@]2(CC(=O)N(C)C2c2ccccc2)C(=O)N3CC(C)C)nn1 (stereo partly specified),/,/,/,.
CCOc1ccc(/C=C/c2nc3ccccc3n2S(=O)(=O)c2cccc(Cl)c2)cc1,/,.,.,.
Cc1ccc(C(=O)N2CCC(C(=O)c3c(C)cc(C)cc3C)CC2)cc1,.,18µM,.,?
O=C(O)c1cccc(Oc2ccc([N+](=O)[O-])cc2)c1,.,18µM,.,.
